The values below come from PubChem BioAssay (NCATS).

For test [1], the target named is Lysosomal acid glucosylceramidase (Homo sapiens) (UniProt P04062). Nature of the test: Glucocerebrosidase-p2 (AID 348; in the data active means potency below about 10 µM; further: potency means the concentration at half of the fitted maximal effect). As to conditions: purified GBA, blue fluorogenic substrate, 40 min. The method, boiled down:
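Compounds titrated from 0.6 nM upwards against 0.2 nM enzyme in pH 5.9 citric acid/KH2PO4, taurocholate, tween-20; blue fluorogenic substrate 80 uM, 40 min room temperature, stopped and read Ex 365/Em 440 for AC50.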

The nature of test [2]: AP1 Signaling Pathway (AID 357). Further: on the % scale 0 is the no-effect control and ±100 the full control effect. As to conditions: ME-180 AP-1-bla reporter, EGF-induced, beta-lactamase ratio, 5 h; at 7.69 µM (top of the series) unless noted. In a few lines: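 ME-180 cells with beta-lactamase reporter under AP-1 response element, stimulated with EC50 EGF; compounds tested in titration series, 5 h at 37 °C. CCF4 substrate added 2.5 h at room temperature; 460/530 nm emission ratio gave %activity and AC50.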

For test [3], the target named is Cytochrome P450 1A2 (Homo sapiens) (UniProt P05177). Nature of the test: p450-cyp1a2 (AID 410; calls by dose curve; further: potency means the concentration at half of the fitted maximal effect;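 on activity change, negative = inhibition: -100% = full effect of reference inhibitor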). As to conditions: recombinant CYP1A2, luciferin-ME demethylation, luminescence; series mostly up to 57 µM. In a few lines: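 20nM CYP1A2 with 100uM Luciferin-ME (at Km) in 100mM KPO4; compound preincubated 10 min, NADPH regeneration added, 60 min at room temperature. Luciferin quantified by luminescence after detection reagent; normalized to 57 uM furafylline.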
Cytochrome P450 1A2 (Homo sapiens), sequence (P05177 whole entry, looked up): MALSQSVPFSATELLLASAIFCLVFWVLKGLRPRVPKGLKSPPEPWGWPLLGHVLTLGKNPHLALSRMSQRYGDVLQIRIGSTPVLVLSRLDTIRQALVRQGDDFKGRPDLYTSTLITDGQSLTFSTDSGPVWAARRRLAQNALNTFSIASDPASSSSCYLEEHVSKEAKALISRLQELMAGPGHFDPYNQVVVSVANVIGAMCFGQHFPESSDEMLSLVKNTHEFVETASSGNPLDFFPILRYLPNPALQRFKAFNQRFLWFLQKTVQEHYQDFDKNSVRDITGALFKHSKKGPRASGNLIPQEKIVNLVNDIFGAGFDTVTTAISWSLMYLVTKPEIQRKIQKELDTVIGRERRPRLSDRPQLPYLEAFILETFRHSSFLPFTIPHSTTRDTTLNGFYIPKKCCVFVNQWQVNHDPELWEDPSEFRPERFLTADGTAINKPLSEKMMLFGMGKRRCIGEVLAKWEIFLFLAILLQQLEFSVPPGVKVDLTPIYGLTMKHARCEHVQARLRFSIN

Test [4] is described as follows: NFAT Signaling Pathway (AID 444).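 Further: carbachol stimulus at about its EC50 of 1 µM final; on the % scale 0 is the no-effect control and ±100 the full control effect.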 As to conditions: Jurkat NFAT-bla M1, carbachol, beta-lactamase ratio, 5 h; at 7.69 µM (top of the series) unless noted. The method, boiled down:
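Jurkat cells carrying an NFAT-driven β-lactamase reporter and co-transfected muscarinic M1 receptor were treated with compound plus carbachol (1 uM final, an EC50 level) for 5 h at 37 °C. CCF4 loading followed for 1 h at RT; 460/530 nm ratio gave %activity.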

Test [5] in a line: Stat Signaling Pathway (AID 446).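 Further: ME-180 cervical cancer cells given 40 pM IL-6 alongside compound; SIE-controlled beta-lactamase reporter measured as 460/530 nm FRET emission ratio; on the % scale 0 is the no-effect control and ±100 the full control effect.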 As to conditions: ME-180 SIE beta-lactamase reporter, IL-6 stimulated, 5 h; at 7.69 µM (top of the series) unless noted. The method, boiled down: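 ME-180 cells carrying a SIE-driven beta-lactamase reporter are stimulated with 40 pM IL-6 for 5 h at 37C in the presence of compound. The 460/530 nm FRET substrate ratio is read after 2.5 h at RT. Data are normalised to 300 pM IL-6 and to 125 nM JAK inhibitor controls.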

Test [6] has as its target Glucocorticoid receptor (Homo sapiens) (UniProt P04150). Nature of the test: GR-EFC Redistribution (AID 451; calls by dose curve; further: potency means the concentration at half of the fitted maximal effect). As to conditions: CHO-K1 GR-EFC translocation, beta-gal luminescence, 2 h. The method, boiled down: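 CHO-K1 cells stably expressing nuclear-localized β-gal enzyme acceptor and GR fused C-terminally to the enzyme donor fragment; ligand-driven nuclear translocation restores β-gal by complementation. Compounds titrated up to 46 uM final, 2 h at 37 °C; luminescence read.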

In test [7] the target is Mitogen-activated protein kinase 10 (Mus musculus) (UniProt Q61831). As to the kind of experiment: JNK3 AlphaScreen Assay (AID 530).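 Further: kinase came from lysate of stimulated human HepG2 cells; signal reports phosphorylation of biotinylated GST-cJun 1-79 at Ser73 with 10 µM ATP; on the % scale 0 is the no-effect control and ±100 the full control effect.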 As to conditions: JNK3 lysate, c-Jun phosphorylation; series mostly up to 57.1 µM. In a few lines:
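Inhibitors reduce antibody binding to phosphorylated biotin-cJun, lowering AlphaScreen luminescence. Lysates from HepG2 cells pre-activated by IL-1beta plus TNF-alpha supplied JNK3; compounds were titrated.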

Test [8] deals with 3',5'-cyclic-AMP phosphodiesterase 4B (Homo sapiens) (UniProt Q07343). Nature of the test: qHTS Assay for Inhibitors of PDE-IV (AID 607; active means well fitted activation curve with a large enough effect in the main read-out, with a control signal flat, not every such curve was filed as active; further: % of control where 0% means no effect). As to conditions: HEK293 ACTOne CNG channel cells, membrane potential fluorescence; series mostly up to 22.9 µM. The method, boiled down:
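HEK293 ACTOne cells with CNG channel (1000/well), endogenous PDE4; membrane potential dye, compounds up to 22.9 uM final. Fluorescence Ex 535/Em 590; RO 20-1724 (100 uM final) as reference.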

The target in test [9] is Cytochrome P450 3A4 (Homo sapiens) (UniProt P08684). As to the kind of experiment: qHTS Assay for Activators of Cytochrome P450 3A4 (AID 885; active means well fitted curve in the direction sought with a large enough effect; an effect the other way counts as inactive or inconclusive; further: nearly all actives have a fitted effect of over 65% in size; further: potency means the concentration at half of the fitted maximal effect). As to conditions: recombinant CYP3A4, Luciferin-PPXE luminescence, 60 min; series mostly up to 57.1 µM. The method, boiled down: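 Human CYP3A4 (20 nM) with Luciferin-PPXE at 25 uM (its KM) in 200 mM KPO4; 10 min compound preincubation, then NADPH regeneration and 60 min reaction at RT. Luciferin read by luminescence; normalized to 57 uM ketoconazole full inhibition.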
Cytochrome P450 3A4 (Homo sapiens), sequence (P08684 whole entry, looked up): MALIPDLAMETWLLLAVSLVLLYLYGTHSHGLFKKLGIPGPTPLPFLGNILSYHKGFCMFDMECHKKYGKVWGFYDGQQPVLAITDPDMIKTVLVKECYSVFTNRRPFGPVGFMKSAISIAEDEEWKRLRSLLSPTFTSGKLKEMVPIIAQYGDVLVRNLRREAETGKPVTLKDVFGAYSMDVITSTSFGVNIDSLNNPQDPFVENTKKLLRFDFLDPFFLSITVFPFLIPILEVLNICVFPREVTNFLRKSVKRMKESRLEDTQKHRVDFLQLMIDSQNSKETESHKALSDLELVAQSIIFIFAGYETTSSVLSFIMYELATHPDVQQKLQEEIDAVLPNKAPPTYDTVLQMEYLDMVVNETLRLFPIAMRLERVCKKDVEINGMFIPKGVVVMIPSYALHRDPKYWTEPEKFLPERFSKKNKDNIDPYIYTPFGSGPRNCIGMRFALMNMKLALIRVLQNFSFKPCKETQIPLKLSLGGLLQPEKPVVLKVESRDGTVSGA

Test [10] is described as follows: qHTS Assay for Lipid Storage Modulators (AID 1519; calls by dose curve). As to conditions: Drosophila S3 cells, BODIPY lipid droplet/cell ratio, laser cytometry, cells loaded with oleic acid; for activity change, negative = inhibition: at 57.5 µM (top of the series). The method, boiled down:
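Cells seeded at 5,000 per well were treated with compounds over a concentration series and loaded with oleic acid (400 uM, as added). Lipid droplet fluorescence (488 nm excitation, 500-530 nm channel) was read by laser-scanning cytometry and normalized to 20 uM Triacsin C.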

Test [11] can be described thus: Primary qHTS for small molecule stabilizers of the endoplasmic reticulum resident proteome: Secreted ER Calcium Modulated Protein (SERCaMP) assay (AID 1508630; active means well fitted curve in the direction sought with a large enough effect; an effect the other way counts as inactive or inconclusive; further: on the % scale 0 is the no-effect control and ±100 the full control effect). As to conditions: SH-SY5Y GLuc-SERCaMP (Gaussia luciferase released on ER calcium loss) secretion, thapsigargin, luminescence; series mostly up to 38.4 µM. In a few lines:
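GLuc-SERCaMP-expressing SH-SY5Y cells, pretreated 16 h with compound, are challenged with thapsigargin to empty ER calcium stores; after 4 h, coelenterazine is added directly to the medium and luminescence is imaged.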

Test [12] concerns the target Cytochrome P450 2D6 (Homo sapiens) (UniProt P10635). As to the kind of experiment: qHTS Assay for Inhibitors and Substrates of Cytochrome P450 2D6 (AID 891; active means well fitted curve in the direction sought with a large enough effect; an effect the other way counts as inactive or inconclusive; further: potency means the concentration at half of the fitted maximal effect; nearly all actives have a fitted effect of over 60% in size). As to conditions: recombinant CYP2D6, luciferin-ME EGE luminescence; series mostly up to 57.1 µM. In a few lines:
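Human CYP2D6 (5 nM) with 30 uM Luciferin-ME EGE (at Km) in 100 mM KPO4, compound preincubated 10 min, then NADPH regeneration system for 60 min at room temperature. Luciferin read by luminescence; normalized to 1.43 uM quinidine.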
Background: Quantitative high-throughput screening tests each substance at several concentrations.

Setting [13] is: measured here: cell count channel max response.
Where [14] appears, read: measured here: lipid channel max response.

The structures appear in SMILES notation. Records with an inconclusive call do not appear. Active and inactive are the calls of the source. Unless noted, the call rests on the fitted dose curve; in most records, active means well fitted curve in either direction with a large enough effect (not every such curve was filed as active); inconclusive means small, poorly fitted or top-dose-only effect, or another doubt; inactive means flat fitted curve, though single readings scatter.

Glucocorticoid receptor (Homo sapiens), sequence (P04150 whole entry, looked up, the tested form may be a part): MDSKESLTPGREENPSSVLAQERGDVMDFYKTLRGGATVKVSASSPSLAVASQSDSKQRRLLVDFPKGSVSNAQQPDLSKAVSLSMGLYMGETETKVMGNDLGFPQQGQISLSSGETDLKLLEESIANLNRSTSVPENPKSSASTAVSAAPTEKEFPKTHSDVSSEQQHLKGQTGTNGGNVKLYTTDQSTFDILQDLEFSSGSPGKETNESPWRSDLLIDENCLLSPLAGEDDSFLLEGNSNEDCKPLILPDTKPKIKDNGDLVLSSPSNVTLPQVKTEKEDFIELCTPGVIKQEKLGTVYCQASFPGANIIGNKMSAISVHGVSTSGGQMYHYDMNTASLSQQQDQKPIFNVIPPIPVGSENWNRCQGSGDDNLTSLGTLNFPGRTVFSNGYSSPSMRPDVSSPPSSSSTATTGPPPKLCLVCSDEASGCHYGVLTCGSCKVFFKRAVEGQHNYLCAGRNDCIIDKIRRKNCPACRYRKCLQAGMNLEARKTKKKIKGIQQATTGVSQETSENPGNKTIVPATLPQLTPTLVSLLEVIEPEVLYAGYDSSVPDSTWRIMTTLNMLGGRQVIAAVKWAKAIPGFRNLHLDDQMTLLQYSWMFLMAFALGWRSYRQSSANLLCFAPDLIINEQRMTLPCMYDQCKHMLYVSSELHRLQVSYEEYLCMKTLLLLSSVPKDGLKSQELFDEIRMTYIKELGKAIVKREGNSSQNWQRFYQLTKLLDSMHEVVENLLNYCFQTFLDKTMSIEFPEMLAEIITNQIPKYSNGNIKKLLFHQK
3',5'-cyclic-AMP phosphodiesterase 4B (Homo sapiens), sequence (Q07343 whole entry, looked up): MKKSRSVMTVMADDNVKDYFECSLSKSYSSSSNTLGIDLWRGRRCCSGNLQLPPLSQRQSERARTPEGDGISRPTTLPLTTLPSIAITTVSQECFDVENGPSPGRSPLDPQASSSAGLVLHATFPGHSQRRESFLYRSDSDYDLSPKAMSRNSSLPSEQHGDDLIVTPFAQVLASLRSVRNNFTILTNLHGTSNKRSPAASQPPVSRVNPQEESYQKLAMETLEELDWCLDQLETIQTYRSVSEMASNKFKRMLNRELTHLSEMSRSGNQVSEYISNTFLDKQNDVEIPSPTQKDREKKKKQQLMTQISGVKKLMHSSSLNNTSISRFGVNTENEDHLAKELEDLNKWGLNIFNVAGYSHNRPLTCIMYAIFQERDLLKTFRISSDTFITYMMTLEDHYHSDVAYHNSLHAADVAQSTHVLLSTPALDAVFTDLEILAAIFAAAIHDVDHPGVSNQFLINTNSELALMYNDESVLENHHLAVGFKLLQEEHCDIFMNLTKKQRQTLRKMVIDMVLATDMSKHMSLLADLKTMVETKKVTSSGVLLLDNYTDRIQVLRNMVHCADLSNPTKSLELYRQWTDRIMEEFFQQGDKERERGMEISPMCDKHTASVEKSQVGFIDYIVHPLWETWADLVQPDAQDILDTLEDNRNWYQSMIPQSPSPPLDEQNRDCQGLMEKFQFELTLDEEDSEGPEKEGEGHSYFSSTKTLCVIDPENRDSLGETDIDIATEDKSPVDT
Lysosomal acid glucosylceramidase (Homo sapiens), sequence (P04062 whole entry, looked up): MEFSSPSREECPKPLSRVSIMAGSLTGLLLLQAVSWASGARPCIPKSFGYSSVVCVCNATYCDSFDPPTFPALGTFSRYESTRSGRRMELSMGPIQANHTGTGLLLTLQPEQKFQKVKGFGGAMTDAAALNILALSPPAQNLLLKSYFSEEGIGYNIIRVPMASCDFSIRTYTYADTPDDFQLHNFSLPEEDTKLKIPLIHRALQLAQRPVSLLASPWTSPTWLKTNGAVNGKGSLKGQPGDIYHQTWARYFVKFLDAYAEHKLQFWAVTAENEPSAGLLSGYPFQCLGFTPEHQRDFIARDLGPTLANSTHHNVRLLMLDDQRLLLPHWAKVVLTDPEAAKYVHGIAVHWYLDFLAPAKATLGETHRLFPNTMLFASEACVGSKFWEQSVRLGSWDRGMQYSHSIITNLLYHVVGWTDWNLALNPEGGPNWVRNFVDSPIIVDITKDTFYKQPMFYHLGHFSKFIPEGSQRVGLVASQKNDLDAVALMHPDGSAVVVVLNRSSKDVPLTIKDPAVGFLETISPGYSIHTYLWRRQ
Cytochrome P450 2D6 (Homo sapiens), sequence (P10635 whole entry, looked up): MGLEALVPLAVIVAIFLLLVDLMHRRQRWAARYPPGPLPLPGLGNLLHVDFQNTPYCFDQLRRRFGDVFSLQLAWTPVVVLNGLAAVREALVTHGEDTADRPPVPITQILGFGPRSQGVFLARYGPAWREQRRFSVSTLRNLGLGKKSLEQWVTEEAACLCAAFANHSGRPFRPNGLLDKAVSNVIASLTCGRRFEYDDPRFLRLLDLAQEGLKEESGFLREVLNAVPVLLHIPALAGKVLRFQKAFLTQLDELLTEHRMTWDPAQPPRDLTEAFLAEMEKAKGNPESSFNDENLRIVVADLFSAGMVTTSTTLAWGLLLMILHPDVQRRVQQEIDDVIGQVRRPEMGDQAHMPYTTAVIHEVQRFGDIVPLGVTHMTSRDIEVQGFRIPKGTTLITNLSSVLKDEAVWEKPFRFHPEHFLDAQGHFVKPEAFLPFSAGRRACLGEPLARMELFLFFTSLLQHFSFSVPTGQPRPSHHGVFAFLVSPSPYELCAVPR

Turning to `CS(=O)(=O)N1CCC[C@@]2(CCN(C(=O)Nc3cccc(F)c3)C2)C1`, the Potency in [1] was > 11.4 µM (inactive); in [6] it was > 46 µM (inactive). Moreover, the activity change, negative = inhibition was -7.6% (inactive) in test [2], 16.7% (inactive) in test [4] and 1.83% (inactive) in test [10]. In addition, the Potency result in test [3], in test [8], in test [9] and in test [11] was “inactive” each time. In addition, the activity, negative = inhibition in test [5] was -3.89% (inactive). The compound was classed as inactive in test [7]. Further, the max response turned out to be 1.7% in [10] (setting [13]) and 6.37% in test [10] (setting [14]).
With `CS(=O)(=O)N1CCC2(CCN(C(c3ccccc3)c3ccccc3)CC2)CC1`, the Potency in test [1] was > 11.4 µM (inactive); in [6] it was > 46 µM (inactive); in test [9] it was 12.6 µM (active); in [12], 3.16 µM (active). In addition, the activity change, negative = inhibition is -4.08% (inactive) in test [2], -8.24% (inactive) in test [4] and 0.47% (inactive) in test [10]. Moreover, the Potency entry in test [3], in test [8] and in [11] was “inactive” each time. Moreover, the activity, negative = inhibition in test [5] is 3.12% (inactive). Moreover, the call in test [7] was inactive. Besides, the max response in test [10] (setting [13]) was -0.926%; in [10] (setting [14]), 0.776%.
For the compound `COc1ccc(C(=O)N2CCC[C@@]3(CCN(Cc4ccc(C#N)cc4)C3)C2)cc1`, the Potency in test [1] is > 11.4 µM (inactive); in test [6], > 46 µM (inactive). For the same compound, the values for the activity change, negative = inhibition in test [2], in [4] and in [10] were -1.6% (inactive), -4.67% (inactive) and 3.64% (inactive), respectively. In addition, the Potency entry in [3], in test [8], in test [9] and in test [11] was “inactive” throughout. Moreover, in test [5], the activity, negative = inhibition is 3.73% (inactive). The result in [7] was inactive. For the same compound, the max response in test [10] (setting [13]) came out at 10.2%; in test [10] (setting [14]) it was 17.8%.
With `CC(C)NC(=O)N1CC2(CCN(C(=O)c3ccncc3)CC2)C1`, the Potency in test [1] is > 11.4 µM (inactive); in test [6] it was > 46 µM (inactive). The activity change, negative = inhibition in test [2] is 13% (inactive); in test [4], 10.6% (inactive); in test [10], -0.244% (inactive). In addition, the Potency entry in test [3], in [8], in test [9] and in test [11] was “inactive” throughout. Besides, in test [5], the activity, negative = inhibition is 7.63% (inactive). In addition, in [7], the compound was classed as inactive. In addition, the max response in test [10] (setting [13]) stood at 11.6%; in test [10] (setting [14]) it was 15.6%.
Take `COC(=O)N1CCC[C@@]2(CCN(C(=O)Nc3cccc(F)c3)C2)C1`: the figures for the Potency in [1], in [3] and in test [6] were > 11.4 µM (inactive), 15.8 µM (active) and > 46 µM (inactive), respectively. Also, the activity change, negative = inhibition in test [2] was -17.4% (inactive); in test [4] it was -2.35% (inactive); in [10] it was 5.97% (inactive). In test [5], the activity, negative = inhibition was 1.62% (inactive). The result in [7] was inactive. Besides, the Potency result in [8], in [9] and in [11] was “inactive” each time. Further, the max response in test [10] (setting [13]) turned out to be 20.5%; in [10] (setting [14]) it was 28.7%.
Turning to `COCC(=O)N1CCC[C@@]2(CCN(Cc3ccc(C#N)cc3)C2)C1`, the Potency in test [1] is > 11.4 µM (inactive); in test [6], > 46 µM (inactive). Also, the activity change, negative = inhibition is -13.6% (inactive) in [2], 4.93% (inactive) in [4] and 5.07% (inactive) in test [10]. For the same compound, the Potency entry in [3], in test [8], in test [9] and in test [11] was “inactive” in each case. Moreover, in [5], the activity, negative = inhibition is 5.14% (inactive). Also, the compound was classed as inactive in [7]. Besides, the figures for the max response in test [10] (setting [13]) and in [10] (setting [14]) were 7.03% and 15.9%, respectively.
